From PubChem BioAssay (EPA / NIEHS)
The source made the active and inactive calls. How the source made its calls: active means hit-call score of the fitted dose curve at least 0.9, where 1 is the maximum; inactive means score below 0.9.

Experiments:
[1] = ATG_GLI_CIS: Attagene CIS-FACTORIAL HepG2 Assay for human Zinc Finger Protein GLI1 (AID 2282945); conditions: HepG2, Attagene cis-factorial reporter mRNA, GLI element; actives raise or lower the signal
In short: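 HepG2 cells transiently transfected with cis-promoter multiplexed reporter units report endogenous transcription factor activity. After 24 h chemical exposure, reporter mRNA was quantified by RT-PCR, 6-FAM labelling, HpaI digestion and capillary electrophoresis, with bidirectional fitting against DMSO.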

[2] = biological target: Bile acid receptor (Homo sapiens) (UniProt Q96RI1); test: ATG_IR1_CIS: Attagene CIS-FACTORIAL HepG2 Assay for human Nuclear Receptor Subfamily 1 Group H Member 4 (NR1H4), IR1 submotif (AID 2282946); conditions: IR1 reporter transcription, actives raise or lower the signal
In short: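 Readout: reporter transcript levels by RT-PCR with fluorescent capillary electrophoresis, from HepG2 cells transiently transfected with multiplexed cis-regulated reporters and dosed 24 h. Gain- or loss-of-signal fitted versus DMSO negative control.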

[3] = ATG_GRE_CIS: Attagene CIS-FACTORIAL HepG2 Assay for human Glucocorticoid Response Elements (GRE) (AID 2282947); conditions: HepG2 GRE cis-reporter, Attagene multiplex mRNA; actives raise or lower the signal
In short: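 Cells (HepG2) bearing transfected cis-promoter reporter transcription units were treated with chemical for 24 hours. Reporter mRNA was measured via RT-PCR with capillary electrophoresis, and activity was fitted in both directions relative to DMSO.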

[4] = ATG_ISRE_CIS: Attagene CIS-FACTORIAL HepG2 Assay for human Interferon Regulatory Factor 1 (IRF1) binding to an Interferon-Stimulated Response Element (ISRE) (AID 2282948); conditions: HepG2 ISRE cis-reporter (Attagene), mRNA transcription readout; actives raise or lower the signal
In short: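 Uses HepG2 liver cells transfected with cis-regulated reporters and measures mRNA 24 h post-dosing through RT-PCR, primer-extension labelling and capillary electrophoresis, with DMSO as negative control.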

[5] = ATG_M_32_CIS: Attagene CIS-FACTORIAL HepG2 Assay for M32 Transcription Factor (Internal Marker) (AID 2282949); conditions: HepG2 Attagene cis-factorial M32 reporter, mRNA; actives raise or lower the signal;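 further: background control marker of the multiplexed CIS panel rather than a real target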
In short: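 HepG2 human liver cells transiently transfected with cis-promoter-driven multiple reporter transcription units, dosed 24 h. Reporter mRNA quantified by RT-PCR, FAM-labelled primer extension, HpaI digest and capillary electrophoresis; bidirectional fit versus DMSO baseline.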

[6] = biological target: Hypoxia-inducible factor 1-alpha (Homo sapiens) (UniProt Q16665); test: ATG_HIF1a_CIS: Attagene CIS-FACTORIAL HepG2 Assay for human Hypoxia Inducible Factor 1 (HIF1A) (AID 2282951); conditions: HepG2 Attagene cis-factorial HIF1a reporter transcription; actives raise or lower the signal
In short: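 After 24 h chemical exposure of reporter-transfected HepG2 cells, reporter cDNA was PCR-amplified, labelled by 6-FAM primer extension (2 min 95 C, 20 s 68 C, 10 min 72 C), HpaI-cut (2 h, 37 C) and analysed by CE.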

[7] = biological target: Hepatocyte nuclear factor 6 (Homo sapiens) (UniProt Q9UBC0); test: ATG_HNF6_CIS: Attagene CIS-FACTORIAL HepG2 Assay for human Hepatocyte Nuclear Factor 6 (HNF6) (AID 2282952); conditions: HepG2 Attagene cis-factorial HNF6 reporter transcription; actives raise or lower the signal
In short: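 First, HepG2 cells were transfected with the multiplexed cis reporter library and dosed with chemical for 24 h. Next, RNA was reverse-transcribed, PCR-amplified and fluorescently labelled. Finally, HpaI-digested fragments were read by capillary electrophoresis.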

[8] = biological target: Heat shock factor protein 1 (Homo sapiens) (UniProt Q00613); test: ATG_HSE_CIS: Attagene CIS-FACTORIAL HepG2 Assay for human Heat Shock Transcription Factor 1 (HSE) (AID 2282953); conditions: HepG2 HSE cis-reporter, Attagene RNA transcription; actives raise or lower the signal
In short: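 After a 24 h incubation with test chemical, transfected HepG2 cells were harvested for RNA; reporter transcripts were measured by RT-PCR and capillary electrophoresis. Values reflect gain or loss of signal relative to DMSO.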

[9] = ATG_MRE_CIS: Attagene CIS-FACTORIAL HepG2 Assay for human Metal Responsive Element (MRE) (AID 2282954); conditions: HepG2 MRE cis-reporter transcription, Attagene multiplex; actives raise or lower the signal
In short: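 Cells were transfected with cis-promoter reporter transcription units, then dosed for 24 h. RNA was reverse-transcribed, amplified, fluorescently labelled and resolved by capillary electrophoresis, and activity was fitted in both directions relative to DMSO.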

[10] = ATG_PBREM_CIS: Attagene CIS-FACTORIAL HepG2 Assay for human Phenobarbital-responsive Enhancer Module (PBREM) (AID 2282955); conditions: HepG2 PBREM cis-reporter, Attagene multiplexed transcription; actives raise or lower the signal
In short: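 Measures endogenous factor action on a phenobarbital-responsive enhancer module. HepG2 transiently carrying cis reporters, 24 h treatment, mRNA read-out by RT-PCR plus capillary electrophoresis.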

[11] = biological target: Paired box protein Pax-6 (Homo sapiens) (UniProt P26367); test: ATG_Pax6_CIS: Attagene CIS-FACTORIAL HepG2 Assay for human Paired Box 6 (PAX6) (AID 2282956); conditions: HepG2 CIS-FACTORIAL PAX6 reporter transcription, RNA readout; actives raise or lower the signal
In short: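 DMSO-referenced bidirectional fits of reporter mRNA fluorescence; HepG2 with transient cis-promoter MRTUs, 24 h post-dose, RT-PCR plus capillary electrophoresis detection.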

[12] = ATG_PPRE_CIS: Attagene CIS-FACTORIAL HepG2 Assay for human Peroxisome Proliferator-activated Response Element (PPRE) (AID 2282958); conditions: HepG2 PPRE cis-element reporter, Attagene transcription factor profiling; actives raise or lower the signal
In short: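 PPRE activity in HepG2: transient cis-reporter transfection, 24 h compound incubation, reporter mRNA by RT-PCR and CE fluorescence; gain/loss fitted against DMSO.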

[13] = ATG_RORE_CIS: Attagene CIS-FACTORIAL HepG2 Assay for human RAR-related Orphan Receptor Element (RORE) (AID 2282959); conditions: HepG2 Attagene cis-factorial RORE reporter, mRNA; actives raise or lower the signal
In short: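 A 24-hour exposure of transfected HepG2 hepatoma cells precedes RNA isolation and reporter RT-PCR. Labeled products are digested with HpaI and resolved by capillary electrophoresis, with gain or loss of signal scored relative to DMSO.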

[14] = ATG_Sox_CIS: Attagene CIS-FACTORIAL HepG2 Assay for human SRY-box transcription factor (SOX) (AID 2282960); conditions: HepG2 Attagene cis-factorial SOX reporter, mRNA; actives raise or lower the signal
In short: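 HepG2, cis reporter units, 24 h exposure. Reporter mRNA: RT-PCR → FAM labelling → HpaI → CE fluorescence. Bidirectional fit vs DMSO.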

[15] = ATG_SREBP_CIS: Attagene CIS-FACTORIAL HepG2 Assay for human Sterol Regulatory Element Binding (SREBP) (AID 2282962); conditions: HepG2 Attagene cis-factorial SREBP reporter, mRNA; actives raise or lower the signal
In short: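 In this cis-format assay, HepG2 liver cells express reporters controlled by promoter elements responsive to native transcription factors. Exposure lasts 24 h; reporter mRNA fluorescence from capillary electrophoresis gives the signal, fitted bidirectionally against DMSO.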

[16] = biological target: Signal transducer and activator of transcription 3 (Homo sapiens) (UniProt P40763); test: ATG_STAT3_CIS: Attagene CIS-FACTORIAL HepG2 Assay for human Signal Transducer and Activator of Transcription 3 (STAT3) (AID 2282963); conditions: HepG2, Attagene cis-factorial STAT3 reporter transcription; actives raise or lower the signal
In short: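 HepG2, MRTU-transfected, 24 h dosing. RNA → RT → PCR → FAM label → HpaI → CE. Bidirectional fit vs DMSO.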

[17] = ATG_TA_CIS: Attagene CIS-FACTORIAL HepG2 Assay for human TA Basal Promoter (AID 2282964); conditions: HepG2 Attagene CIS-factorial TA basal promoter reporter; actives raise or lower the signal
In short: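 Multiplexed mRNA reporter assay, HepG2, 24 h. Reporter cDNA amplified, 6-FAM primer-extended, HpaI-cut, CE-sized; DMSO = negative control and baseline.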

[18] = ATG_PXRE_CIS: Attagene CIS-FACTORIAL HepG2 Assay for human Pregnane X Receptor Element (PXRE) (AID 2282957); conditions: HepG2 Attagene CIS-FACTORIAL PXRE reporter, mRNA; actives raise or lower the signal
In short: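 After a 24 h chemical incubation, total RNA from transfected HepG2 cells was reverse-transcribed and reporter cDNA amplified, FAM-labeled, HpaI-digested and sized by capillary electrophoresis. DMSO served as baseline for bidirectional curve fitting.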

[19] = biological target: Transcription factor Sp1 (Homo sapiens) (UniProt P08047); test: ATG_Sp1_CIS: Attagene CIS-FACTORIAL HepG2 Assay for human Specificity Protein 1 (Sp1) (AID 2282961); conditions: HepG2 Sp1 cis-reporter transcription, actives raise or lower the signal
In short: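 Liver-derived HepG2 cells, cis-element reporter library, 24 h treatment; RNA isolated, cDNA amplified with reporter-specific primers, FAM-labeled fragments sized on capillary analyzer. DMSO baseline, bidirectional curve fit.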

[20] = ATG_M_06_CIS: Attagene CIS-FACTORIAL HepG2 Assay for M06 Transcription Factor (Internal Marker) (AID 2282950); conditions: HepG2 Attagene CIS-FACTORIAL M06 internal marker reporter; actives raise or lower the signal
In short: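 Fluorescence-labelled RT-PCR products from cis-promoter reporter units, cut with HpaI and resolved by capillary electrophoresis, give the signal. Cells are human HepG2, dosed for 24 h. Serves as background control, fitted relative to DMSO.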

Measured: AC50

Chain of Hepatocyte nuclear factor 6 (Homo sapiens) (Q9UBC0 whole entry, looked up, the tested form may be a part): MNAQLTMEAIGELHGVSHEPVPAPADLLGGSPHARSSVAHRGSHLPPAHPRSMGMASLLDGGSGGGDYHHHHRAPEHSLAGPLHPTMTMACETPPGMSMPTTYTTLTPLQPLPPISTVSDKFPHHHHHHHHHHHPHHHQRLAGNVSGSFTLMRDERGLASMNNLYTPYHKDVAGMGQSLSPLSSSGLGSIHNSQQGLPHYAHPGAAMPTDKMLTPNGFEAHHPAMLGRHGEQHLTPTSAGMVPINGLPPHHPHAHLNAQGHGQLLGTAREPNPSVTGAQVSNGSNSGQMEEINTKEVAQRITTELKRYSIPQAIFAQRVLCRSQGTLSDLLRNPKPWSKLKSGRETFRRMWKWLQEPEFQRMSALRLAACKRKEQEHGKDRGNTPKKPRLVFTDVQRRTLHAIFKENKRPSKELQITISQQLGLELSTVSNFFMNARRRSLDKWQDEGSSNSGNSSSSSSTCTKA
Chain of Transcription factor Sp1 (Homo sapiens) (P08047 whole entry, looked up, the tested form may be a part): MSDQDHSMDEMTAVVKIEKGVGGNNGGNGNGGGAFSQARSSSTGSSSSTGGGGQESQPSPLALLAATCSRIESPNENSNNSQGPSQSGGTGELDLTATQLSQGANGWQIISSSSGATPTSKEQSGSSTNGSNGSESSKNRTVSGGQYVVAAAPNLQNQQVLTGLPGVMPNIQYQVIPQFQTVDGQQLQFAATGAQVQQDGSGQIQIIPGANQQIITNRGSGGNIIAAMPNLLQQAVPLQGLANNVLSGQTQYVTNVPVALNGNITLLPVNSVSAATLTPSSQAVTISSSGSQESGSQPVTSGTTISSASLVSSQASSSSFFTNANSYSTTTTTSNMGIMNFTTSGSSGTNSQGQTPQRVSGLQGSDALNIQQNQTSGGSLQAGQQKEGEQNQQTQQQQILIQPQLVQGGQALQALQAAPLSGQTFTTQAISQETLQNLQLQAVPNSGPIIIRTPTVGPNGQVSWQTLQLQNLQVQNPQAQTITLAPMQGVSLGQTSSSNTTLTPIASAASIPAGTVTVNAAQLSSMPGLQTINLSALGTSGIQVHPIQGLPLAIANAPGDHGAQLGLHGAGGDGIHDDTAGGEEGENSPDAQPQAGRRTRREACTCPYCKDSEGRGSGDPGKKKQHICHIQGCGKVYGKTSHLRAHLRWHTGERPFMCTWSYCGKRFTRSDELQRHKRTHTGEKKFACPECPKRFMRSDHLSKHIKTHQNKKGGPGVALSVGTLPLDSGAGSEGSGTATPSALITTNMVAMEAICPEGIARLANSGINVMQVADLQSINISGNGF
Chain of Bile acid receptor (Homo sapiens) (Q96RI1 whole entry, looked up): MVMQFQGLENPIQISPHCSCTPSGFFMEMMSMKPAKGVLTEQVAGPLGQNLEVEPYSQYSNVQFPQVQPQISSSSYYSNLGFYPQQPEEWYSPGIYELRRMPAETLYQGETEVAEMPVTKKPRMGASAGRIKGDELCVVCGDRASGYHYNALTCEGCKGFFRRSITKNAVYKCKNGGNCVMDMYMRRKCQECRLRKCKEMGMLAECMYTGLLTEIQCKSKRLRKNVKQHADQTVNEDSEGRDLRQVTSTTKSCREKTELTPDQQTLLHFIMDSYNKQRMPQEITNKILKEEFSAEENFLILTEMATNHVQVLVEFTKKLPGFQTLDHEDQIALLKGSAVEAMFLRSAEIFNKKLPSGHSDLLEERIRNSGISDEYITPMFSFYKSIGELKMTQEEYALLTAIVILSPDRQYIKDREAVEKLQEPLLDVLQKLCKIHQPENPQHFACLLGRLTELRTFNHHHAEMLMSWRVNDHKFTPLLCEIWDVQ
Chain of Signal transducer and activator of transcription 3 (Homo sapiens) (P40763 whole entry, looked up): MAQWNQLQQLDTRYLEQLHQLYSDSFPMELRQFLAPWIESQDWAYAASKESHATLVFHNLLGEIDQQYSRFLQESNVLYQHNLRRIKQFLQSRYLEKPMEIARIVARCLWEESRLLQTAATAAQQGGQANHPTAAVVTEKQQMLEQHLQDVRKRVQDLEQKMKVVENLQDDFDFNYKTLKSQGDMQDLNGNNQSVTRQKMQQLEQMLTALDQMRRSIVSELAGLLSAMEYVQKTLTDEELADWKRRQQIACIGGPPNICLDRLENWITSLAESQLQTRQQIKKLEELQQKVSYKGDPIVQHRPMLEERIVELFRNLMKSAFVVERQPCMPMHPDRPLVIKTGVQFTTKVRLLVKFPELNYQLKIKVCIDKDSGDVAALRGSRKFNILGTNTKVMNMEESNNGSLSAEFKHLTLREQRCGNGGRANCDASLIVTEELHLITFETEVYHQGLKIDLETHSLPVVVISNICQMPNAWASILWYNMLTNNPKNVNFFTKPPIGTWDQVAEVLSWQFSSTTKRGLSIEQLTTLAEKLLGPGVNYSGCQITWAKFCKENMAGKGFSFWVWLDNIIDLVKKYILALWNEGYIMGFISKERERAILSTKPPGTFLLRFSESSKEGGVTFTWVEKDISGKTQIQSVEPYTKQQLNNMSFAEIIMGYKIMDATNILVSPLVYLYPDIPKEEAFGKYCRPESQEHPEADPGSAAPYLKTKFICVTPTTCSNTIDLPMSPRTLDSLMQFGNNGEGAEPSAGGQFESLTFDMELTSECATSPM
Chain of Heat shock factor protein 1 (Homo sapiens) (Q00613 whole entry, looked up): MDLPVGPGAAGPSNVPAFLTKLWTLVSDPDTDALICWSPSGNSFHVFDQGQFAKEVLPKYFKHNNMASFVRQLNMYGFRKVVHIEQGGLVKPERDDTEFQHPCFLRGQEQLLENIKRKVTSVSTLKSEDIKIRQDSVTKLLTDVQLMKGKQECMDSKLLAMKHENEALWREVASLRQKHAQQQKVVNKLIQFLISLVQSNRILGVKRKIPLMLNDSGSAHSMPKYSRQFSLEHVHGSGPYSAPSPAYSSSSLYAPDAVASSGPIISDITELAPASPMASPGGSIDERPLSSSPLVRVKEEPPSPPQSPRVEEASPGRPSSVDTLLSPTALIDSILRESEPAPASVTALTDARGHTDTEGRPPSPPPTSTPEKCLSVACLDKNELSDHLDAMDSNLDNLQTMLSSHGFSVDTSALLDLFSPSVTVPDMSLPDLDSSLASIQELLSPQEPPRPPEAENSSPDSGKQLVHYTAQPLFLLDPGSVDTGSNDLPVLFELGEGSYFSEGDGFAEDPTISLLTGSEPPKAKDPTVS
Chain of Paired box protein Pax-6 (Homo sapiens) (P26367 whole entry, looked up): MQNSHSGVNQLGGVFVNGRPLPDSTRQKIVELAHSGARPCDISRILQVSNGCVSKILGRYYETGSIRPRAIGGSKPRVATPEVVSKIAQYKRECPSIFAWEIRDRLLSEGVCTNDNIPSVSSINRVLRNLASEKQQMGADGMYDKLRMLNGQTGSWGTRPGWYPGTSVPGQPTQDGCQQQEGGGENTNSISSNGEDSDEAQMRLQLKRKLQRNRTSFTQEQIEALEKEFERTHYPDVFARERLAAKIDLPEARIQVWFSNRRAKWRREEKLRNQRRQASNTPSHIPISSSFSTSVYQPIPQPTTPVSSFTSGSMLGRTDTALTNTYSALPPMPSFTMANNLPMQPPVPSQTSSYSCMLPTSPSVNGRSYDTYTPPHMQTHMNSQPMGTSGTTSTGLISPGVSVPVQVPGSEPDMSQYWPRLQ
Chain of Hypoxia-inducible factor 1-alpha (Homo sapiens) (Q16665 whole entry, looked up): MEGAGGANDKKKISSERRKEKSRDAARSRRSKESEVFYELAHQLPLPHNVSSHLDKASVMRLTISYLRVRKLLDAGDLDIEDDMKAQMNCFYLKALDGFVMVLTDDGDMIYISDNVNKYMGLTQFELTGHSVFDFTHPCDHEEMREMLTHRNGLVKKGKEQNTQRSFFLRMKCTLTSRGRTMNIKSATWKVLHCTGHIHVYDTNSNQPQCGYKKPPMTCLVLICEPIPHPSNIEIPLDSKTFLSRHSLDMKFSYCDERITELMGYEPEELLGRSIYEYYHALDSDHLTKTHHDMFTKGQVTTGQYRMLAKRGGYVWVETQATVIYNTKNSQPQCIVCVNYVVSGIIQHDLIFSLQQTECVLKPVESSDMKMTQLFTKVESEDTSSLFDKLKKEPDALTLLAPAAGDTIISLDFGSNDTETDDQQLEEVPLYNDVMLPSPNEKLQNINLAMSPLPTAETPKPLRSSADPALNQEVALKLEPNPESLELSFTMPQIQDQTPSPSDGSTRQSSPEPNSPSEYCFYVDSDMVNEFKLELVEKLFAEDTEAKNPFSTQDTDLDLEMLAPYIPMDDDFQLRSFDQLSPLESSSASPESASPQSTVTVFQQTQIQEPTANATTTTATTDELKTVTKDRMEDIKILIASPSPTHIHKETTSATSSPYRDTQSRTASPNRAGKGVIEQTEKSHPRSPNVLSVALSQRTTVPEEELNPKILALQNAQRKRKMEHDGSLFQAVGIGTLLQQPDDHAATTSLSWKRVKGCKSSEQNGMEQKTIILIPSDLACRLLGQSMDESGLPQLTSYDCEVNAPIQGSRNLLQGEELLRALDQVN

CCC/C=C/CO
not listed: [18] | [19] | [20]
inactive: all other assays above

FC(F)(F)C(F)(F)C(F)(F)C(F)(F)C(F)(F)C(F)(F)C(F)(F)CCI
not listed: [20]
inactive: all other assays above

O=C(O)C(F)(F)C(F)(F)C(F)(F)C(=O)O
not listed: [8] | [18] | [20]
inactive: all other assays above

O=C1OC(=O)c2ccc3c4c(ccc1c24)C(=O)OC3=O
not listed: [6] | [8] | [10] | [19]
inactive: all other assays above

CCC(C)CO (centres undefined)
not listed: [8] | [10] | [20]
inactive: all other assays above

CC(C)(C)c1cc(CCC(=O)OCC(COC(=O)CCc2cc(C(C)(C)C)c(O)c(C(C)(C)C)c2)(COC(=O)CCc2cc(C(C)(C)C)c(O)c(C(C)(C)C)c2)COC(=O)CCc2cc(C(C)(C)C)c(O)c(C(C)(C)C)c2)cc(C(C)(C)C)c1O
active: [18] 21.3 µM
not listed: [20]
inactive: all other assays above

CSc1ccc(Cl)cc1
not listed: [6] | [8] | [15] | [19] | [20]
inactive: all other assays above

CN(C(=O)C(F)(F)C(F)(F)C(F)(F)F)[Si](C)(C)C
not listed: [19] | [20]
inactive: all other assays above

CCN(CC)c1ccc(C=O)c(O)c1
active: [4] 75.4 µM | [9] 52.2 µM | [13] 38.1 µM
not listed: [18] | [20]
inactive: all other assays above

CC(C)C(=O)OCc1ccccc1
not listed: [8] | [15] | [18] | [20]
inactive: all other assays above

CCOC(=O)CCC(C)=O
not listed: [20]
inactive: all other assays above

O=C(O)CCC(F)(F)C(F)(F)C(F)(F)F
not listed: [10] | [15] | [20]
inactive: all other assays above

OCCCc1cccnc1
not listed: [6] | [8] | [19] | [20]
inactive: all other assays above

FC(F)(F)C(F)(F)C(F)(F)CC1CO1 (centres undefined)
not listed: [20]
inactive: all other assays above

CC(O)C#CC(C)O (centres undefined)
inactive: [3] | [5] | [6] | [10] | [12] | [13] | [16] | [17]
active: [1] 142 µM | [2] 67.7 µM | [4] 99.5 µM | [7] 70.5 µM | [8] 78.2 µM | [9] 57.2 µM | [11] 81.3 µM | [18] 148 µM | [14] 77.1 µM

CCN(CC)c1ccc(C=O)cc1
active: [18] 27.7 µM
not listed: [20]
inactive: all other assays above
